Laboratory results taken from PubChem BioAssay (Tox21).
A number with no mark means an inactive call. Records with an inconclusive call do not appear. Calls of active or inactive are those of the source. Calls come from the whole dose curve.
% is set by controls: 0 for no effect and ±100 for the full control effect.

Each molecule was assayed against Acetylcholinesterase (Homo sapiens) (UniProt P22303) (assay: Acetylcholinesterase (AChE) small molecule antagonists: fluorescence cell-based qHTS assay (AID 1347398; note: nearly all actives have a fitted effect of over 50% in size)). Conditions: SH-SY5Y cells; Potency: AChE activity; outcome: AChE activity; series mostly up to 115 µM; activity change, negative = inhibition: at the top concentration.
Chain of Acetylcholinesterase (Homo sapiens) (P22303 whole entry, looked up): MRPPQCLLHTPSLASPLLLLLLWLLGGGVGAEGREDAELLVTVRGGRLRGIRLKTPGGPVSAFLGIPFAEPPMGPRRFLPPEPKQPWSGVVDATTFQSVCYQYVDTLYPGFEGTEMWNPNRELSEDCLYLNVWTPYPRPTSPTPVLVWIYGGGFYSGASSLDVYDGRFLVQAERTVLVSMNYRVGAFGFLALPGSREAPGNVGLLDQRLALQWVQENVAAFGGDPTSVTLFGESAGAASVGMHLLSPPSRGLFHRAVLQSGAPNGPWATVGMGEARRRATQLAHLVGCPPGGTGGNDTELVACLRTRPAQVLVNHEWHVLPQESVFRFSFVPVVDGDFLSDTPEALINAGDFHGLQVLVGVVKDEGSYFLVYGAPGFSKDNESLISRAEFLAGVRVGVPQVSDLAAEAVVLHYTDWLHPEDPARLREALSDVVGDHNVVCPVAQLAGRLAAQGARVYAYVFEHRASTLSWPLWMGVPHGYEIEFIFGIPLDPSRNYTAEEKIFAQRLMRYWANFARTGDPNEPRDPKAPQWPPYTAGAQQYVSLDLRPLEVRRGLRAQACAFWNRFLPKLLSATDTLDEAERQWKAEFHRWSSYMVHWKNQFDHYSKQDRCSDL
In short: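 Cells (SH-SY5Y) attached overnight, were dosed with compound or DMSO vehicle for 30 min at 37 C, and then incubated 40 min at room temperature with acetylthiocholine and Thiolite Green; green fluorescence indexed AChE activity.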
For `CCn1cc(C(=O)O)c(=O)c2cc(F)c(N3CCNC(C)C3)c(F)c21` (stereo not given), the “activity change, negative = inhibition” value was -1.44% [at 53.7 µM]. In the case of `O=C(O)c1ccc(OCCN2CCCCC2)cc1`, the “activity change, negative = inhibition” value is reported as 13.6% [at 53.7 µM]. `CC(C)(C)c1ccc(C(=O)CCCCl)cc1` was tested, and the “activity change, negative = inhibition” value was 1.39% [at 53.7 µM]. For `O=C(O)c1cc(-c2ccccc2)nc2ccccc12`, the Potency was “inactive”. For `COc1ccc(OC)cc1`, the Potency was “inactive”. With `CC(CN(C)C)C(C)(O)Cc1ccc(Cl)cc1` (stereo not given) the “activity change, negative = inhibition” value was -8.52% [at 53.7 µM]. `Brc1ccccn1` was tested, and the “activity change, negative = inhibition” value was 7.17%. `COC(C)(C)OC` was tested, and the “activity change, negative = inhibition” value was -0.16%. In the case of `C=C[C@H]1CN2CC[C@H]1C[C@@H]2[C@@H](O)c1ccnc2ccc(OC)cc12`, the Potency is reported as “inactive”. In the case of `Cc1ccc2c(c1)C(=O)OC2=O`, the Potency is reported as “inactive”. In the case of `CCc1cc(C(C)(C)C)c(O)c(C(C)(C)C)c1`, the Potency is reported as “inactive”. For `O=C1NC2NC(=O)NC2N1` (stereo not given), the “activity change, negative = inhibition” value was 1.64%. `CC(=O)OC/C=C(\C)CCC=C(C)C` was tested, and the Potency was “inactive”. `Cc1cc2c(s1)Nc1ccccc1N=C2N1CCN(C)CC1` was tested, and the “activity change, negative = inhibition” value was -0.248% [at 53.7 µM]. In the case of `C[Si](C)O[Si](C)(C)O[Si](C)(C)O[Si](C)C`, the “activity change, negative = inhibition” value is reported as 0.591%. In the case of `CCCCNC(N)=O`, the Potency is reported as “inactive”. For `NC1CCCCC1`, the Potency was “inactive”. `COCC(O)CO` (stereo not given) was tested, and the “activity change, negative = inhibition” value was 1.05%. For `O=c1cc(-c2ccccc2)oc2cc(O)cc(O)c12`, the “activity change, negative = inhibition” value was 0.676%. For `CCC(=O)c1ccc(O)cc1`, the “activity change, negative = inhibition” value was 6.6% [at 53.7 µM]. In the case of `Cc1cccc2c1ccc1ccccc12`, the “activity change, negative = inhibition” value is reported as 0.787%. In the case of `CC(=O)Nc1ccc(CC(=O)O)cc1`, the Potency is reported as “inactive”. In the case of `Cc1cccc(OCCOc2cccc(C)c2)c1`, the “activity change, negative = inhibition” value is reported as 3.38%. `Cc1c(Cl)cccc1[N+](=O)[O-]` was tested, and the “activity change, negative = inhibition” value was 8.01%. In the case of `Cc1cc(O)cc2c1O[C@](C)(CCC[C@H](C)CCC[C@H](C)CCCC(C)C)CC2`, the “activity change, negative = inhibition” value is reported as 68.9% [at 53.7 µM]. In the case of `CCCCCCCCCCCCCCCCC`, the “activity change, negative = inhibition” value is reported as 2.17%. In the case of `COc1ccc(N=[N+]([O-])c2ccc(OC)cc2)cc1`, the “activity change, negative = inhibition” value is reported as 5.75%. With `C=CCOC(=O)c1ccc(C(=O)OCC=C)c(C(=O)OCC=C)c1` the “activity change, negative = inhibition” value was 2.03%. For `Cc1cccc2ccccc12`, the Potency was “inactive”. `CC/C=C/CCO` was tested, and the “activity change, negative = inhibition” value was 5.27%. With `CC/C=C\CCOC(C)OCC` (stereo not given) the “activity change, negative = inhibition” value was -0.841% [at 53.7 µM]. `O=C(O)CCCl` was tested, and the “activity change, negative = inhibition” value was -0.455%. In the case of `COc1ccc(Nc2ccc(OC)cc2)cc1`, the “activity change, negative = inhibition” value is reported as -18.3%. `CCCOCCO` was tested, and the Potency was “inactive”. For `CC(=O)CC/C=C(\C)CCC=C(C)C`, the Potency was “inactive”. For `C=CC(C)(O)CC/C=C(\C)CC` (stereo not given), the “activity change, negative = inhibition” value was -0.637%. In the case of `N#C[C@@H]1C[C@@H]2C[C@@H]2N1C(=O)[C@@H](N)C12CC3CC(CC(O)(C3)C1)C2`, the “activity change, negative = inhibition” value is reported as 13.1% [at 53.7 µM]. With `C[C@]12C(=O)OC(=O)[C@H]1[C@H]1C=C[C@@H]2C1` the “activity change, negative = inhibition” value was 0.284%. In the case of `CC(=O)c1ccc(O)c(C(N)=O)c1`, the “activity change, negative = inhibition” value is reported as 20.4% [at 53.7 µM]. For `COC(=O)C1=C(C)NC(C)=C(C(=O)OCC(C)=O)C1c1ccccc1[N+](=O)[O-]` (stereo not given), the “activity change, negative = inhibition” value was -6.83% [at 53.7 µM].

The molecules below were run against Acetylcholinesterase (Homo sapiens) (UniProt P22303) (assay: Acetylcholinesterase (AChE) small molecule antagonists: enzyme-based qHTS assay with human liver microsomes (AID 1347399; note: nearly all actives have a fitted effect of over 60% in size)). Conditions: Potency: qHTS inhibition; outcome: qHTS inhibition; series mostly up to 115 µM; activity change, negative = inhibition: at the top concentration.
In short: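 Recombinant human AChE (50 mU/mL in the enzyme mix) and human liver microsomes (0.25 mg/mL final) were preincubated with compound and NADPH (0.25 mg/mL final) for 30 min at 37 C. Acetylthiocholine/DTNB was then added; thiocholine was read colorimetrically after 10 min at room temperature.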
`CCn1cc(C(=O)O)c(=O)c2cc(F)c(N3CCNC(C)C3)c(F)c21` (stereo not given) was tested, and the “activity change, negative = inhibition” value was 0.237% [at 53 µM]. With `O=C(O)c1ccc(OCCN2CCCCC2)cc1` the “activity change, negative = inhibition” value was 0.887% [at 53 µM]. With `CC(C)(C)c1ccc(C(=O)CCCCl)cc1` the “activity change, negative = inhibition” value was -0.733% [at 53 µM]. With `O=C(O)c1cc(-c2ccccc2)nc2ccccc12` the Potency was “inactive”. For `COc1ccc(OC)cc1`, the Potency was “inactive”. With `CC(CN(C)C)C(C)(O)Cc1ccc(Cl)cc1` (stereo not given) the “activity change, negative = inhibition” value was -2.34% [at 53 µM]. In the case of `Brc1ccccn1`, the “activity change, negative = inhibition” value is reported as -0.319%. `COC(C)(C)OC` was tested, and the “activity change, negative = inhibition” value was -0.345%. For `C=C[C@H]1CN2CC[C@H]1C[C@@H]2[C@@H](O)c1ccnc2ccc(OC)cc12`, the Potency was “inactive”. `Cc1ccc2c(c1)C(=O)OC2=O` was tested, and the Potency was “inactive”. With `CCc1cc(C(C)(C)C)c(O)c(C(C)(C)C)c1` the Potency was “inactive”. `O=C1NC2NC(=O)NC2N1` (stereo not given) was tested, and the “activity change, negative = inhibition” value was 0.226%. With `CC(=O)OC/C=C(\C)CCC=C(C)C` the Potency was “inactive”. `Cc1cc2c(s1)Nc1ccccc1N=C2N1CCN(C)CC1` was tested, and the “activity change, negative = inhibition” value was -1% [at 53 µM]. In the case of `C[Si](C)O[Si](C)(C)O[Si](C)(C)O[Si](C)C`, the “activity change, negative = inhibition” value is reported as -2.94%. With `CCCCNC(N)=O` the Potency was “inactive”. In the case of `NC1CCCCC1`, the Potency is reported as “inactive”. In the case of `COCC(O)CO` (stereo not given), the “activity change, negative = inhibition” value is reported as 2.83%. In the case of `O=c1cc(-c2ccccc2)oc2cc(O)cc(O)c12`, the “activity change, negative = inhibition” value is reported as 3.58%. For `CCC(=O)c1ccc(O)cc1`, the “activity change, negative = inhibition” value was -1.18% [at 53 µM]. With `Cc1cccc2c1ccc1ccccc12` the “activity change, negative = inhibition” value was -0.32%. For `CC(=O)Nc1ccc(CC(=O)O)cc1`, the Potency was “inactive”. With `Cc1cccc(OCCOc2cccc(C)c2)c1` the “activity change, negative = inhibition” value was -0.311%. For `Cc1c(Cl)cccc1[N+](=O)[O-]`, the “activity change, negative = inhibition” value was -0.0711%. For `Cc1cc(O)cc2c1O[C@](C)(CCC[C@H](C)CCC[C@H](C)CCCC(C)C)CC2`, the “activity change, negative = inhibition” value was 0.871% [at 53 µM]. With `CCCCCCCCCCCCCCCCC` the “activity change, negative = inhibition” value was 2.22%. For `COc1ccc(N=[N+]([O-])c2ccc(OC)cc2)cc1`, the “activity change, negative = inhibition” value was 2.48%. `C=CCOC(=O)c1ccc(C(=O)OCC=C)c(C(=O)OCC=C)c1` was tested, and the “activity change, negative = inhibition” value was 0.16%. `Cc1cccc2ccccc12` was tested, and the Potency was “inactive”. In the case of `CC/C=C/CCO`, the “activity change, negative = inhibition” value is reported as 0.306%. For `CC/C=C\CCOC(C)OCC` (stereo not given), the “activity change, negative = inhibition” value was 1.39% [at 53 µM]. With `O=C(O)CCCl` the “activity change, negative = inhibition” value was 2.02%. `COc1ccc(Nc2ccc(OC)cc2)cc1` was tested, and the “activity change, negative = inhibition” value was -3.39%. In the case of `CCCOCCO`, the Potency is reported as “inactive”. With `CC(=O)CC/C=C(\C)CCC=C(C)C` the Potency was “inactive”. In the case of `C=CC(C)(O)CC/C=C(\C)CC` (stereo not given), the “activity change, negative = inhibition” value is reported as 0.493%. With `N#C[C@@H]1C[C@@H]2C[C@@H]2N1C(=O)[C@@H](N)C12CC3CC(CC(O)(C3)C1)C2` the “activity change, negative = inhibition” value was 0.743% [at 53 µM]. For `C[C@]12C(=O)OC(=O)[C@H]1[C@H]1C=C[C@@H]2C1`, the “activity change, negative = inhibition” value was -2.57%. For `CC(=O)c1ccc(O)c(C(N)=O)c1`, the “activity change, negative = inhibition” value was -0.142% [at 53 µM]. With `COC(=O)C1=C(C)NC(C)=C(C(=O)OCC(C)=O)C1c1ccccc1[N+](=O)[O-]` (stereo not given) the “activity change, negative = inhibition” value was 10.2% [at 53 µM].
